MITF TRPM1 HTS = activators of MITF-driven TRPM1 promoter activity in SK-MEL-5 cells; SK-MEL-5 TRPM1-promoter luciferase, 24 h; % of positive control, neutral wells = 0; activation, % at 12.5 µM; actives 0.75% (n = 300,000); AID 588334;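 active = mean activation of at least 80% with every replicate also reaching 80%; inconclusive = mean reaches 80% but some replicate falls short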;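 note: 0% = neutral control wells and 100% = parthenolide positive control wells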
GAA850 FXN act = activators of GAA850 frataxin (FXN) promoter; HEK293 lucGAA850 FXN promoter luciferase reporter, 24 h; percent of 10 µM SAHA response; activation, % at 6 µM; actives 0.56% (n = 360,000);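 active = activation above the average of all compounds screened plus 3 SD, cutoff fixed separately per campaign, cut at about 7.5% in these data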;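 note: 0% = DMSO wells and 100% = 10 µM SAHA wells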
esBAF inh = blocks esBAF chromatin remodeling in mouse ES cells; Bmi1-luciferase knock-in reporter, 24 h; 100% = twice the neutral-well signal; reporter increase, % at 12.5 µM; actives 2% (n = 350,000); in the data active = activation above about 40%; inconclusive = no clear call, values can overlap the other calls;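 note: 0% = median of the plate's neutral control wells and 100% = double that signal; a rise in the Bmi1 reporter signal indicates esBAF inhibition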
Statin myotox sup = suppression of simvastatin myotoxicity | rescue of ATP level, % at 7.49 µM | C2C12 myotubes + simvastatin, ATP luminescence, 48 h; scaled: DMSO 0, geranylgeraniol control 100 | AID 602340 | actives 0.78% (n = 330,000);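 active = mean ATP rescue above about 67%, or every replicate alone reaching that limit, limit read from the data, passing the limit was not always enough; inconclusive = no clear call, values can overlap the other calls; inactive = mean under the limit and some replicate under it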;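 note: myotubes were challenged with 10 µM simvastatin during compound exposure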
Wnt bcat act = activates Wnt/beta-catenin signaling in a reporter cell assay. activation, % at 9.35 µM. actives 1.2% (n = 300,000). AID 743398. activator, plate reader; in the data active = activation above about 30%, passing the limit was not always enough; inconclusive = no clear call, values can overlap the other calls;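 note: 0% = neutral control wells and 100% = positive control wells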
* hit, by the source's call; ? = inconclusive; / = no result shown. Most compounds without a hit are left out; they make up all but 3.3% or so of the library.

SMILES	MITF TRPM1 HTS	GAA850 FXN act	esBAF inh	Statin myotox sup	Wnt bcat act
O=C(NCc1ccccc1)c1cccc(COc2cccc(Cl)c2)c1	29	0	/	/	9
Cc1ccc(NC(=O)c2cnn(-c3ccccc3)c2C)c(C)c1	68	1	40	-8	45*
Cc1cccc2sc(NC(=O)CN(C)S(=O)(=O)c3cccs3)nc12	5	-2	/	/	/
COc1ccccc1/C=C/C(=O)NCCC1=CCCCC1	48	7	/	/	53*
CN1C(=O)c2cc(NC(=O)C3CC3)ccc2OC[C@@H]2O[C@@H](CC(=O)NC3CCC3)CC[C@@H]21	/	/	-4	-31	/
Cn1cccc1/C=N/NC(=O)c1sc2ccccc2c1Cl	45	1	62*	0	11
CCCNC(=O)Nc1nc2ccccc2s1	126*	7	/	/	?
Cc1noc(C)c1NC(=O)Nc1ccc2c(c1)CC(=O)N([C@H](C)CO)C[C@H](C)[C@H](CN(C)C(=O)Nc1c(C)noc1C)O2	/	/	-2	-28	/
CCCN1C[C@@H](C)[C@@H](OC)CN(C)C(=O)c2cc(NC(=O)C3CC3)ccc2OC[C@@H]1C	/	/	2	20	/
Cc1cccc(NC(=O)C[C@H]2CC[C@H]3[C@@H](COc4ccc(NC(=O)NC(C)C)cc4C(=O)N3C)O2)c1	/	/	-1	3	/
CCC(=O)Nc1ccc2c(c1)C(=O)N(C)C[C@H](OC)[C@@H](C)CN(C(=O)c1ccc(F)cc1)[C@@H](C)CO2	/	/	7	2	/
COc1ccccc1C1CCN(C(=O)c2cnn(-c3ccccc3)c2C)CC1	-2	0	4	0	41*
O=C(COC(=O)c1ccccc1Cl)NCc1cccs1	/	-2	2	2	-1
Cc1ccnc(SCc2cc(=O)c(OC(=O)c3ccc(Br)o3)co2)n1	0	3	/	/	51*
CC(=O)c1ccc(N2CCN(C(=O)c3ccc(Cn4c(=S)[nH]c5ccc(N6CCOCC6)cc5c4=O)cc3)CC2)cc1	14	1	61*	-10	4
CCOC(=O)c1sc(=NC(=O)c2ccc(Cl)s2)n(C)c1C	54	5	/	/	8
CC(=O)NCCN=C(C)c1sc2ccccc2c1O	22	6	41*	-4	/
O=C(COc1ccccc1Br)Nc1ccc2c(c1)OCCCO2	108*	7	51*	4	0
O=C(NC(=S)NCCc1ccccc1)c1ccccc1	37	4	67*	-4	7
O=C(c1ccc(C(F)(F)F)cc1)C1CCCN(C(=O)Cn2cncn2)C1 (stereo not given)	9	-1	/	/	-2
CCOC(=O)c1ccc(N2C(=O)CC(N3CCN(C/C=C/c4ccccc4)CC3)C2=O)cc1 (stereo not given)	6	2	-2	127*	1
C[C@H]1CCCCO[C@H](CN(C)Cc2ccncc2)[C@@H](C)CN([C@@H](C)CO)C(=O)c2cc(NC(=O)Nc3cccc4ccccc34)ccc2O1	/	/	-2	/	/
CCOC(=O)c1c(C)oc2ccc(NS(=O)(=O)c3cccs3)cc12	-11	-2	/	/	-4
CCOc1ccc(-c2csc(NC(=O)CSC3=NC(=O)CN3C(C)=O)n2)c2ccccc12	2	1	/	/	-5
N#CC1=C(N)OC2=C(C(=O)CCC2)[C@]12C(=O)N(CC(N)=O)c1ccccc12	1	1	6	109*	/
SMILES	MITF TRPM1 HTS	GAA850 FXN act	esBAF inh	Statin myotox sup	Wnt bcat act
O=C(NCC[C@H]1CC[C@H](NS(=O)(=O)c2ccc(Cl)cc2)[C@H](CO)O1)c1ccc2c(c1)OCO2	/	/	0	12	/
CCCNC(=O)N[C@H]1CC[C@@H](CCn2cc(C3CCCC3)nn2)O[C@@H]1CO	/	/	-2	-5	/
C[C@@H]1CN([C@H](C)CO)C(=O)c2cc(-c3ccccc3F)cnc2O[C@@H]1CN(C)C(=O)c1cnccn1	/	/	-8	-8	/
c1ccn(-c2ccc(-c3ccn[nH]3)cc2)c1	93*	2	/	/	9
CCc1ccc(CN2CCN(C(=O)c3cccc(OC)c3OC)CC2)cc1	-19	-2	11	91*	-9
COc1ccccc1-c1cnc2c(c1)C(=O)N([C@@H](C)CO)C[C@@H](C)[C@H](CN(C)C(C)=O)O2	/	/	-1	-4	/
CCCCOc1cccc(C(=O)O)c1	/	2	-3	8	/
CCOC(=O)c1c(C)[nH]c(C(C)=NNC(=O)c2cccs2)c1C	/	2	77*	10	61*
O=c1c2c([nH]c3ccc(Br)cc13)CCCC2	-4	0	-1	126*	/
O=C(Nc1ccccc1F)c1ccc(CSc2ncccn2)cc1	76	6	62*	-8	11
Cc1cccnc1NC(=O)c1sc2ccccc2c1Cl	27	6	29	-4	-3
Cn1cccc1C(=O)OCC(=O)Nc1ccc2c(c1)OCCO2	4	-1	/	/	49*
CC(=O)Oc1ccc2c(C)cc(=O)oc2c1	-3	1	/	/	/
COc1ccc(S(=O)(=O)N[C@@H]2C=C[C@H](CC(=O)NCc3ccccc3F)O[C@@H]2CO)cc1	/	/	5	-5	/
C[C@H](CO)N1C[C@H](C)[C@H](CN(C)C(=O)C2CCCCC2)OCCCC[C@H](C)Oc2ccc(NC(=O)C3CCCCC3)cc2C1=O	/	/	10	/	/
O=C(Nc1ccc2nc(-c3cccs3)[nH]c2c1)c1cccs1	70	3	/	/	30
CCN(C[C@H]1N[C@@](CC)(C(=O)OC)[C@H]2C(=O)N(Cc3ccccc3)C(=O)[C@@H]12)C(C)=O	-4	2	0	2	-2
C[C@@H]1CN([C@@H](C)CO)C(=O)Cc2cc(NC(=O)C3CCCCC3)ccc2O[C@H]1CN(C)Cc1ccc(-c2ccccc2)cc1	/	/	-2	137*	/
C[C@H]1CN([C@@H](C)CO)S(=O)(=O)c2ccc(-c3cccc(C#N)c3)cc2O[C@@H]1CN(C)C(=O)c1ccc(F)cc1	/	/	4	16	/
Cc1ccc(OCc2cc(C(=O)NCCc3cccnc3)no2)cc1C	55	3	58*	10	26
COC(=O)C(Cc1c[nH]c2ccccc12)NC(=O)c1ccccc1Br (stereo not given)	/	3	53*	21	16
Cc1ccc(-n2nc3ccc(N)cc3n2)cc1	-4	-5	/	/	/
CNC[C@@H]1Oc2ncc(/C=C/c3ccccc3)cc2C(=O)N([C@H](C)CO)C[C@H]1C	/	/	-1	-3	/
O=C(Nc1ccc(-c2nc3ncccc3o2)cc1)c1ccco1	104*	7	/	/	27
COc1ccc(NC(=O)Nc2ccc3c(c2)C(=O)N([C@@H](C)CO)C[C@H](C)[C@@H](CN(C)Cc2ccncc2)OCCCC[C@H](C)O3)cc1	/	/	-1	/	/
O=C(O)c1ccc(-c2nc3ccccc3[nH]2)cc1	-16	2	/	/	-1
Cc1ccc(-c2nc3ccccc3[nH]2)cc1NC(=O)c1ccc2c(c1)OCO2	28	1	45*	10	/
CC(C)(C)C(=O)Nc1ccc(C(=O)COC(=O)C2CC2)cc1	76	3	60*	-11	1

Assay outcomes from PubChem.
